# Screening data (PubChem)
# hgDAF-12 ag: H. glycines DAF-12 receptor agonists, primary screen, cell-based, luminescence, HEK293, GAL4 fusion, UAS-luciferase; Nuclear hormone receptor DAF-12 (Heterodera glycines), GAL4 fusion; HEK293 GAL4-hgDAF12 UAS-luciferase reporter, agonist luminescence; normalized to butyrate control; activation, % at 6.8 µM; 370,000 compounds, 1.8% hits; AID 687014, 2013;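 active means activation above a cutoff set at the mean of all screened compounds plus 3 SD, cut at about 10% in these data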;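 further: 0% = DMSO wells and 100% = sodium butyrate wells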
# ssDAF-12 act: S. stercoralis DAF-12 nuclear receptor activators, primary screen, cell-based, luminescence, HEK293, GRIP1 co-expression, lit1-tk-luc; HEK293 ssDAF-12/GRIP1 lit1-tk-luc reporter; % of 3 µM dafachronic acid response; 370,000 compounds, 1% hits; Nuclear hormone receptor DAF-12 (Strongyloides stercoralis); activation, % at 6.8 µM;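 active means activation above the mean over all tested compounds plus 3 SD, cut at about 0.9% in these data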;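 further: 0% = DMSO-only wells and 100% = 3 µM delta7-dafachronic acid wells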
# Wee1 stabilizer: Wee1 degradation inhibitors, primary screen, cell-based, HeLa, Wee1K328M-luciferase, luminescence | Wee1-like protein kinase (Homo sapiens), P30291 | HeLa Luc-Wee1K328M stability; 100% = proteasome inhibitor MG132 effect | reporter increase, % at 5 µM | 220,000 compounds, 1.2% hits | AID 1321, 2008;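 active means activation above the mean of all tested compounds plus 3 SD, set per screening run, cut at about 8.8% in these data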;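 further: cells exposed to compound for 20 h before luminescence read; 0% = DMSO alone and 100% = MG132 at 30 µM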
# hcDAF12 agonist: H. contortus DAF-12 nuclear receptor activators, primary screen, cell-based, luminescence, HEK293, lit1-tk-luc reporter | HEK293 hcDAF-12 lit1-tk-luc reporter; 0% DMSO, 100% Δ7-dafachronic acid | activation, % at 6.8 µM | 370,000 compounds, 1.4% hits;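 active means activation above the mean of all tested compounds plus 3 SD, cut at about 5.5% in these data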;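 further: 100% = response to 3 µM Δ7-dafachronic acid high control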
# DAX1 inh-1: DAX1 (NR0B1) inhibitors, primary screen, cell-based, HEK293, Gal4-DAX1, luciferase luminescence. Nuclear receptor subfamily 0 group B member 1 (Homo sapiens), P51843. inhibition, % at 6.75 µM. HEK293 Gal4-DAX1 luciferase reporter. 340,000 compounds, 0.99% hits;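 active means inhibition above the mean over all tested compounds plus 3 SD, cut at about 4.2% in these data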;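 further: 0% = DAX1-transfected cells with DMSO and 100% = empty-vector control cells with DMSO; inhibition shows as a rise in luminescence from relieved DAX1 repression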
# Target sequence (P51843 207-470 limits assumed): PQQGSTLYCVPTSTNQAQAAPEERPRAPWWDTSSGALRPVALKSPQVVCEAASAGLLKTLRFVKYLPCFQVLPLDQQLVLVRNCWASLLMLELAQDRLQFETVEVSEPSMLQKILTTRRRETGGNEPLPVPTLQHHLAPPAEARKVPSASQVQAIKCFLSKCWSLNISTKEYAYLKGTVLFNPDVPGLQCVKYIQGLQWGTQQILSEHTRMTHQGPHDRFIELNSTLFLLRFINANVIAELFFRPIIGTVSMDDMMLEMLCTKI
# DAX1 inh-2: DAX1 (NR0B1) inhibitors on StAR promoter, primary screen, cell-based, luminescence, SF-1 (NR5A1), full-length DAX-1; HEK293T StAR-luciferase reporter, SF-1/DAX-1 repression relief; inhibition, % at 6.8 µM; 370,000 compounds, 1.1% hits; AID 652010, 2013;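 active means inhibition above the mean over all tested compounds plus 3 SD, cut at about 3.6% in these data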;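 further: 0% = DAX-1 cells with DMSO and 100% = cells lacking DAX-1 with DMSO; higher inhibition means more luminescence from relief of DAX-1 repression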
# Wee1 stab conf: Wee1 degradation inhibitors, confirmation, cell-based, HeLa, Wee1K328M-luciferase, luminescence, triplicate; HeLa Luc-Wee1K328M degradation; vehicle 0%, proteasome-blocked wells 100%; activation, % at 5 µM; AID 1410, 2008; 1,100 compounds, 4% hits; shares compounds with Wee1 stabilizer; in the data active means activation above about 8.9%
# Starred values were filed as active, the others as inactive; / = no result shown. In the library only some 4.6% were active in any assay of this set; here they are far more common.
SMILES,hgDAF-12 ag,ssDAF-12 act,Wee1 stabilizer,hcDAF12 agonist,DAX1 inh-1,DAX1 inh-2,Wee1 stab conf
CC(Sc1nnc(COc2ccc(Cl)cc2)n1Cc1ccccc1)C(=O)O (configuration not stated),-1,-2,-3,-1,0,0,/
NS(=O)(=O)c1ccc(CCNC(=O)c2cc(-c3cccs3)nc3ccccc23)cc1,-7,-2,12*,-2,-1,-2,3
COCCn1c(C)cc(C(=O)COc2ccc(N(C)S(=O)(=O)c3ccc(C)cc3)cc2)c1C,-2,-2,/,-2,-1,-2,/
C/C(=N\NC(=O)c1ccc(NS(=O)(=O)c2cccs2)cc1)c1cccs1,0,-1,0,0,0,0,/
CCOCCn1c(CN2CCN(c3ccccc3)CC2)nc2c1c(=O)n(C)c(=O)n2C,-2,-1,11*,-3,0,0,-1
COc1cccc(N(CC(=O)N/N=C(\C)c2cccs2)S(C)(=O)=O)c1,-4,-1,38*,0,0,0,4
O=[N+]([O-])c1ccc(S(=O)(=O)N2CCN=C2SCc2cccnc2)cc1,-6,-2,12*,-3,-2,-1,-1
O=C(CSC1CC(=O)N(CCc2ccccc2)C1=O)Nc1cccc(Cl)c1 (configuration not stated),0,-2,2,1,0,0,/
Cc1ccc2nc(NCc3ccccc3)[nH]c2c1,11*,0,17*,4,1,0,29*
c1ccc(C(c2ccccc2)N2CCN(c3nc4ccccc4n4cnnc34)CC2)cc1,1,-1,11*,-1,/,0,1
CCCCNS(=O)(=O)c1ccc(NC(=O)Cc2ccccc2[N+](=O)[O-])cc1,0,2.0*,14*,1,0,-1,1
S=c1[nH]nc(-c2ccco2)n1/N=C/c1ccc(Cl)cc1,0,0,13*,-1,-1,0,0
COc1ccc(OC)c(S(=O)(=O)N2CCC(C(=O)Nc3cccc(C)c3)CC2)c1,3,-2,11*,-1,-1,0,2
CC1(C)Cc2c(C#N)c(N3CCN(C(=O)c4ccccc4)CC3)nc(-c3ccco3)c2CS1,-2,-1,15*,3,0,0,0
C[C@H](O)C#Cc1cnc2c(c1)C(=O)N([C@H](C)CO)C[C@@H](C)[C@@H](CN(C)Cc1ccc(-c3ccccc3)cc1)O2,1,-2,/,-2,0,0,/
CNc1cc(-c2cccc(C(=O)N3CCOCC3)c2)ncn1,-1,-2,/,-1,/,0,/
COc1cccc2cc(-c3cn4ccc(C)cc4n3)c(=O)oc12,9,-1,14*,4,1,4,2
Cc1cc(NC(=O)c2c(F)cccc2Cl)n(-c2nc3ccccc3[nH]2)n1,0,-1,8,-1,1,-1,/
O=C(/C=C/c1cccnc1)/C=C/c1cccnc1,-11,-2,18*,-6,-6,-2,22*
CCn1c2ccccc2c2cc(C=Nn3c(-c4ccccn4)n[nH]c3=S)ccc21,-3,-2,/,-1,/,-4,/
O=C(NCc1ccccc1)OCCN1C(=O)CCC12CCC(c1ccc(Cl)cc1)CC2 (configuration not stated),3,-2,/,-1,/,-1,/
COC(=O)c1cc(C)sc1NC(=O)CN1CCN(C(=O)C2CCCO2)CC1 (configuration not stated),-1,-1,/,-2,1,-2,/
CC(=O)Nc1cccc(NC(=O)c2cc3ccccc3o2)c1,8,1,4,2,2,2,/
COc1ccc(CCC(=O)Nc2sccc2C#N)cc1,12*,0,12*,2,/,3,0
O=C(c1cc(=O)[nH]c2ccccc12)N1CCN(c2ccc([N+](=O)[O-])cc2)CC1,3,-2,59*,1,-1,-1,-3
SMILES,hgDAF-12 ag,ssDAF-12 act,Wee1 stabilizer,hcDAF12 agonist,DAX1 inh-1,DAX1 inh-2,Wee1 stab conf
O=C1CC(C(=O)Nc2ccccc2)N=C(N2CCOCC2)N1 (configuration not stated),0,-1,11*,-1,0,0,4
Cc1ccnc(NC(=O)c2cc3ccccc3oc2=O)c1,11*,0,13*,2,3,3,5
Cc1cc(C)n(-c2cc(C(C)(C)C)nc3c(-c4ccc(Cl)cc4)cnn23)n1,1,-1,2,-2,0,0,/
CCCCn1c(N2CCC(Cc3ccccc3)CC2)nc2c1c(=O)[nH]c(=O)n2C,-1,-1,13*,-1,-1,0,2
CC(=O)OCC(=O)C1(O)CCC2C3CC(F)C4=CC(=O)CCC4(C)C3C(O)CC21C (configuration not stated),-6,-1,/,-1,2,2,/
O=S(=O)(c1ccc(N2CCCCCC2)nc1)N1CCCC1,0,-2,13*,-1,1,-1,0
CC(=O)Nc1ccc(Nc2nc(C)cc(C)n2)cc1,3,-2,/,-1,1,0,/
Cc1nn(-c2ccccc2)c2[nH]c(=O)cc(C(F)F)c12,-1,1,/,1,1,-1,/
COc1ccccc1Nc1nc(-c2cccc([N+](=O)[O-])c2)cs1,1,0,-4,0,1,0,/
O=C(Nc1nnc(-c2ccncc2)o1)c1ccccc1,2,-1,22*,0,0,0,2
COc1cccc(NC(=O)NCCC2=CCCCC2)c1,8,0,2,1,1,1,/
O=C(Nc1ncccc1O)c1ccc(Cl)c(S(=O)(=O)N2CCCCCC2)c1,-1,-1,/,-1,-1,1,/
COc1ccc(Nc2oc(-c3ccc(OC)cc3)nc2C#N)cc1,7,-1,11*,1,0,1,9.6*
O=C(NCCc1ccccc1)c1cc(=O)[nH]c2ccccc12,-1,-2,11*,0,1,0,2
